Read-out in assay [1]: Monokine induced gamma interferon (MIG), CXCL9 (gene 4283)
Nature of the assay: BSK_hDFCGF_MIG: BioMAP Diversity Plus: hDFCGF Assay for Monokine induced gamma interferon (MIG) Biomarker Activity (AID 2283063). The following applies: primary human foreskin fibroblasts; actives raise or lower the signal. In short, it runs like this:
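Human primary foreskin fibroblasts in the hDFCGF system, exposed to test chemical for 24 h; MIG measured by ELISA. Bidirectional curve fitting against DMSO negative control as activity baseline.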

Read-out in assay [2]: Matrix Metallopeptidase 1 (MMP1), MMP1 (gene 4312)
Kind of assay: BSK_hDFCGF_MMP1: BioMAP Diversity Plus: hDFCGF Assay for Matrix Metallopeptidase 1 (MMP1) Biomarker Activity (AID 2283064). Conditions: primary human foreskin fibroblasts; actives raise or lower the signal. In short, it runs like this:
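Human foreskin fibroblasts exposed to chemical for 24 h; MMP1 detected by ELISA, with DMSO as baseline for bidirectional fitting.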

Read-out in assay [3]: Vascular cell adhesion molecule 1 (VCAM1), VCAM1 (gene 7412)
Kind of assay: BSK_hDFCGF_VCAM1: BioMAP Diversity Plus: hDFCGF Assay for Vascular cell adhesion molecule 1 (VCAM1) Biomarker Activity (AID 2283065).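 For AC50: VCAM-1 protein level quantified by ELISA after 24 h chemical exposure.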 The following applies: primary human foreskin fibroblasts; actives raise or lower the signal. The method in brief:
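ELISA readout of VCAM-1 on human dermal fibroblast primary cultures, 24 h after chemical exposure. Gain or loss of signal fitted in both directions against DMSO baseline.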

Read-out in assay [4]: Plasminogen activator inhibitor-1 (PAI1), SERPINE1 (gene 5054)
Nature of the assay: BSK_hDFCGF_PAI1: BioMAP Diversity Plus: hDFCGF Assay for Plasminogen activator inhibitor-1 (PAI1) Biomarker Activity (AID 2283066). Conditions: primary human foreskin fibroblasts; actives raise or lower the signal. In short, it runs like this: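 Human skin fibroblast cultures receive chemical for 24 h before PAI-1 is measured by ELISA; signal changes are fitted bidirectionally against DMSO-treated wells.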

Read-out in assay [5]: Intercellular Adhesion Molecule 1 (ICAM1), ICAM1 (gene 3383)
Nature of the assay: BSK_KF3CT_ICAM1: BioMAP Diversity Plus: KF3CT Assay for Intercellular Adhesion Molecule 1 (ICAM1) Biomarker Activity (AID 2283067). Conditions: primary human keratinocytes with fibroblasts; actives raise or lower the signal. The method in brief: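 Cell-surface ICAM-1 was measured by ELISA 24 h after dosing primary human skin keratinocytes co-cultured with fibroblasts. Parallel SRB staining tracked overt cytotoxicity. Gain or loss of signal was fitted relative to DMSO.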

Read-out in assay [6]: Interferon-gamma inducible Protein 10 (IP10), CXCL10 (gene 3627)
Nature of the assay: BSK_KF3CT_IP10: BioMAP Diversity Plus: KF3CT Assay for Interferon-gamma inducible Protein 10 (IP10) Biomarker Activity (AID 2283068). Conditions: primary human keratinocytes with fibroblasts; actives raise or lower the signal. In short, it runs like this: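 Signal is secreted/surface IP-10 by ELISA in a human primary skin co-culture of keratinocytes and foreskin fibroblasts, taken 24 h post-dosing; DMSO served as negative control.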

Assay [7] is described as follows: BSK_KF3CT_SRB: Viability Assessment in the BioMAP Diversity Plus: KF3CT Assay (AID 2283069).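 Note: read 24 h after compound addition.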 Conditions: primary human keratinocytes with fibroblasts. The method in brief:
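Overt cytotoxicity is assessed as total protein by sulforhodamine B staining in parallel human skin co-cultures at 24 h after dosing. DMSO serves as negative control and baseline.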

Read-out in assay [8]: Interleukin-1 alpha (IL1a), IL1A (gene 3552)
Nature of the assay: BSK_KF3CT_IL1a: BioMAP Diversity Plus: KF3CT Assay for Interleukin-1 alpha (IL1a) Biomarker Activity (AID 2283070). The following applies: primary human keratinocytes with fibroblasts; actives raise or lower the signal. In short, it runs like this: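 Readout is IL-1a level by ELISA, compared bidirectionally with DMSO as baseline. Cells: human keratinocytes co-cultured with foreskin fibroblasts, harvested 24 h post-dose.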

Read-out in assay [9]: TIMP metallopeptidase inhibitor 2 (TIMP2), TIMP2 (gene 7077)
Nature of the assay: BSK_KF3CT_TIMP2: BioMAP Diversity Plus: KF3CT Assay for TIMP metallopeptidase inhibitor 2 (TIMP2) Biomarker Activity (AID 2283071). The following applies: primary human keratinocytes with fibroblasts; actives raise or lower the signal. In short, it runs like this:
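Measurements come from ELISA detection of TIMP-2 at 24 hours in a dosed human keratinocyte and foreskin fibroblast co-culture. DMSO serves as negative control and baseline.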

Read-out in assay [10]: Transforming growth factor beta 1 (TGFb1), TGFB1 (gene 7040)
Nature of the assay: BSK_KF3CT_TGFb1: BioMAP Diversity Plus: KF3CT Assay for Transforming growth factor beta 1 (TGFb1) Biomarker Activity (AID 2283072). The following applies: primary human keratinocytes with fibroblasts; actives raise or lower the signal. The method in brief:
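TGF-b1 ELISA on a 24 h dosed co-culture of human keratinocytes and foreskin fibroblasts; cytotoxicity tracked in parallel cultures by SRB staining.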

Read-out in assay [11]: C-C motif chemokine 2 (Homo sapiens) (UniProt P13500)
Kind of assay: BSK_KF3CT_MCP1: BioMAP Diversity Plus: KF3CT Assay for Monocyte Chemoattractant Protein 1 (MCP1/CCL2) Biomarker Activity (AID 2283073). Conditions: primary human keratinocytes with fibroblasts; actives raise or lower the signal. The method in brief:
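ELISA read-out of MCP-1, 24 h post-dose, in primary human skin keratinocytes co-cultured with fibroblasts. Parallel SRB staining monitors cytotoxicity; changes fitted both directions relative to DMSO.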

Read-out in assay [12]: Matrix Metallopeptidase 9 (MMP9), MMP9 (gene 4318)
Kind of assay: BSK_KF3CT_MMP9: BioMAP Diversity Plus: KF3CT Assay for Matrix Metallopeptidase 9 (MMP9) Biomarker Activity (AID 2283074).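 For AC50: MMP9 protein level quantified by ELISA in the co-culture.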 The following applies: primary human keratinocytes with fibroblasts; actives raise or lower the signal. In short, it runs like this:
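Values come from bidirectional fitting relative to DMSO of MMP-9 levels, which were measured by ELISA. Measurements were taken 24 h after chemical dosing of a keratinocyte and foreskin fibroblast co-culture.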

Read-out in assay [13]: urokinase plasminogen activator (uPA), PLAU (gene 5328)
Kind of assay: BSK_KF3CT_uPA: BioMAP Diversity Plus: KF3CT Assay for urokinase plasminogen activator (uPA) Biomarker Activity (AID 2283075). Conditions: primary human keratinocytes with fibroblasts; actives raise or lower the signal. In short, it runs like this:
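Values derive from bidirectional fitting against DMSO controls. Keratinocyte/foreskin fibroblast co-cultures received chemical; 24 h later uPA was detected by ELISA, with SRB total-protein staining in parallel wells for overt cytotoxicity.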

Read-out in assay [14]: CD40, CD40 (gene 958)
Nature of the assay: BSK_LPS_CD40: BioMAP Diversity Plus: LPS Assay for CD40 Biomarker Activity (AID 2283076). The following applies: primary human HUVEC with PBMC; actives raise or lower the signal. The method in brief: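 In the LPS system of human endothelial cells with peripheral blood mononuclear cells, CD40 levels were read by ELISA 24 h post-treatment. Signal changes in either direction were fitted against the DMSO baseline, with parallel SRB protein staining.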

Read-out in assay [15]: E-selectin (Homo sapiens) (UniProt P16581)
Kind of assay: BSK_LPS_Eselectin: BioMAP Diversity Plus: LPS Assay for Eselectin Biomarker Activity (AID 2283077). The following applies: primary human HUVEC with PBMC; actives raise or lower the signal. In short, it runs like this: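 E-selectin ELISA on LPS-stimulated endothelial cell/PBMC co-cultures, read 24 h post-treatment; gains and losses fitted against DMSO. Parallel SRB staining (0.1% SRB after 10% TCA fixation, 560 nm) flags overt cytotoxicity.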

Read-out in assay [16]: Interleukin-8 (IL8), CXCL8 (gene 3576)
Kind of assay: BSK_LPS_IL8: BioMAP Diversity Plus: LPS Assay for Interleukin-8 (IL8) Biomarker Activity (AID 2283078). Conditions: primary human HUVEC with PBMC; actives raise or lower the signal. The method in brief:
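ELISA read-out of IL-8 after 24 h chemical treatment of LPS-activated endothelial/PBMC human primary co-cultures. Changes either up or down relative to DMSO; overt cytotoxicity checked by sulforhodamine B staining in parallel wells.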

A short description of assay [17]: BSK_LPS_SRB: Viability Assessment in the BioMAP Diversity Plus: LPS Assay (AID 2283079).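 Note: total protein by sulforhodamine B absorbance as a cytotoxicity measure; measured one day after compound addition.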 Conditions: primary human HUVEC with PBMC. The method in brief: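 SRB viability endpoint: cells fixed with 10% TCA, stained with 0.1% SRB, read at 560 nm, 24 h post-dose. HUVEC/PBMC co-culture; signal change in either direction scored relative to DMSO.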
Read-out in assay [18]: Interleukin-1 alpha (IL1a), IL1A (gene 3552)
Nature of the assay: BSK_LPS_IL1a: BioMAP Diversity Plus: LPS Assay for Interleukin-1 alpha (IL1a) Biomarker Activity (AID 2283080). The following applies: primary human HUVEC with PBMC; actives raise or lower the signal. In short, it runs like this:
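Readout is IL-1a level by ELISA, 24 h post-dose, fitted as gain or loss relative to DMSO. System: LPS-activated human primary co-culture of vascular endothelium and peripheral blood mononuclear cells, with parallel SRB total-protein cytotoxicity.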

Read-out in assay [19]: Monocyte Chemoattractant Protein-1 (MCP1), CCL2 (gene 6347)
Kind of assay: BSK_LPS_MCP1: BioMAP Diversity Plus: LPS Assay for Monocyte Chemoattractant Protein-1 (MCP1) Biomarker Activity (AID 2283081). The following applies: primary human HUVEC with PBMC; actives raise or lower the signal. The method in brief: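 Secreted MCP-1 read by ELISA at 24 h post-dosing in an LPS-activated co-culture of endothelial cells with peripheral blood mononuclear cells. Fits run in both directions, DMSO as baseline; parallel SRB staining tracks overt cytotoxicity.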

The source holds several records for some structures; these can differ, active in one and inactive in another. Activity calls are given as the source filed them. Rule for the calls: active = hit-call score of the fitted dose curve at least 0.9, where 1 is the maximum; inactive = score below 0.9.

Chain of E-selectin (Homo sapiens) (P16581 whole entry, looked up): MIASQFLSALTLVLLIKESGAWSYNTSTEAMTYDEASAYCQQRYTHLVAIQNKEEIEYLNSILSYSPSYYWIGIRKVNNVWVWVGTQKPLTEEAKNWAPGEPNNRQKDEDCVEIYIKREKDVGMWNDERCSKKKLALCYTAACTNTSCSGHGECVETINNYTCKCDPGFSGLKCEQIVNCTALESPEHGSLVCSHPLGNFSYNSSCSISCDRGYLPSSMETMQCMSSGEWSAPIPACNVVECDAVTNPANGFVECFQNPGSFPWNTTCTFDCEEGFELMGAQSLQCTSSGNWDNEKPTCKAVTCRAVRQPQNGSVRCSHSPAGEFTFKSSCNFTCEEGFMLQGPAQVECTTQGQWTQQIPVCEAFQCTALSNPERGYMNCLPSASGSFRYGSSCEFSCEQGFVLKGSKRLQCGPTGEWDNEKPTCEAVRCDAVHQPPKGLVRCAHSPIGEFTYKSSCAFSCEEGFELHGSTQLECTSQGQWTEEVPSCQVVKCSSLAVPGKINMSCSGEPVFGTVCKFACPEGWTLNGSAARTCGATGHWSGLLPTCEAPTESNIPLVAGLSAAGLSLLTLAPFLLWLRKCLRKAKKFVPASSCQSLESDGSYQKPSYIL

With `CCCCCCCCCCCCCCCC(=O)OC/C=C(C)/C=C/C=C(C)/C=C/C1=C(C)CCCC1(C)C`, the outcome in [1], in [2], in assay [3], in assay [5], in assay [6] and in assay [7] was inactive. The outcome in [8], in assay [9], in assay [11], in [13], in assay [14] and in assay [15] was inactive. For the same compound, the outcome in assay [16], in [17], in assay [18] and in [19] was inactive. The half-maximal activity concentration (AC50) in assay [4] was 3.97 µM (active); in [10], 0.0644 µM (active); in [12], 0.125 µM (active).

In the case of `CC(=O)c1c(C)c([N+](=O)[O-])c(C(C)(C)C)c([N+](=O)[O-])c1C`, the outcome in assay [1], in [3], in [4], in assay [5], in assay [6] and in assay [7] was inactive. For the same compound, the outcome in [8], in assay [9], in assay [10], in [11], in [12] and in [13] was inactive. The outcome in assay [14], in [15], in [16], in assay [17], in assay [18] and in assay [19] was inactive.

Consider `O=C(Nc1ccc2c(O)c(N=Nc3ccc(N=Nc4ccc(S(=O)(=O)O)cc4)cc3)c(S(=O)(=O)O)cc2c1)c1ccccc1`, for which the AC50 is 23.6 µM (active) in assay [1] and 15.1 µM (active) in [3]. Moreover, the result in assay [1], in assay [3], in assay [4], in [5], in assay [6] and in assay [7] was inactive. The result in [8], in [9], in assay [11], in assay [12], in [13] and in [14] was inactive. Also, the outcome in [15], in [16], in [17], in assay [18] and in [19] was inactive.

Consider `CC(C)(N=C=O)c1cccc(C(C)(C)N=C=O)c1`, for which the outcome in [1], in assay [3], in assay [4], in assay [5], in assay [6] and in [7] was inactive. In addition, the result in [8], in assay [9], in assay [10], in [11], in [12] and in assay [13] was inactive. The result in [14], in assay [15], in assay [16], in assay [17], in assay [18] and in assay [19] was inactive.

For `O=C1c2ccccc2C(=O)c2c(O)ccc(O)c21`, the result in [1], in assay [3], in assay [5], in [6], in [7] and in [8] was inactive. Moreover, the outcome in assay [9], in assay [10], in assay [11], in assay [12], in assay [13] and in [14] was inactive. Further, the result in assay [15], in [16], in assay [17], in assay [18] and in assay [19] was inactive. In addition, in assay [4], the concentration at half-maximal activity (AC50) was 4.59 µM (active).

As to `CCOC(=O)C(C#N)=C(c1ccccc1)c1ccccc1`, the outcome in assay [1], in assay [3], in assay [4], in assay [5], in [6] and in [7] was inactive. In addition, the outcome in [8], in assay [9], in assay [11], in [12], in [13] and in assay [14] was inactive. The result in assay [15], in [16], in assay [17], in assay [18] and in assay [19] was inactive. The AC50 in assay [3] was 14.6 µM (active).

(Values after PubChem BioAssay (EPA / NIEHS).)
